Measurements: PubChem BioAssay
Activity calls are given as the source filed them.

Columns and labels:
[1] = binders of probe aFSTL3 on microarray, primary screen, stem cell growth factor project, biochemical, small-molecule microarray, fluorescence 635/667 (AID 1064); details: higher = more signal;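 note: measures binding of the biotinylated anti-FSTL3 antibody to printed compounds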
[2] = binders from COS7 lysate, DM2A8 probe, primary screen, torsin A project, cell lysate, small-molecule microarray, fluorescence 635/667 (AID 1065); details: higher = more signal, COS7 lysate expressing mutant human TOR1A
[3] = binders of probe aFGF2 on microarray, primary screen, stem cell growth factor project, biochemical, small-molecule microarray, fluorescence 635/667 (AID 1067); details: higher = more signal;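 note: measures binding of biotinylated aFGF2 protein to printed compounds on slides; z-score merges feature fluorescence and signal-to-noise across triplicate slides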
[4] = binders of probe aFGF10 on microarray, primary screen, stem cell growth factor project, biochemical, small-molecule microarray, fluorescence 635/667 (AID 1071); details: higher = more signal;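 note: score merges 667 nm spot intensity and signal to noise from triplicate slides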
[5] = target: Neurogenic locus notch homolog protein 2 (Homo sapiens) (UniProt Q04721); experiment: Notch2 binders on small-molecule microarrays, primary screen, biochemical, small-molecule microarray, 635 nm fluorescence, stem cell growth factors (AID 1073); details: Notch2 binding, higher = more signal
[6] = target: Pro-neuregulin-1, membrane-bound isoform (Homo sapiens) (UniProt Q02297); experiment: NRG1 binders on small-molecule microarrays, primary screen, psychiatric disease protein project, biochemical, small-molecule microarray, fluorescence 635/667 (AID 1075); details: NRG1 binding, 635 nm fluorescence, higher = more signal;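 note: score combines 667 nm spot fluorescence with signal to noise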
[7] = system: Neuregulin-1 EGF-like domain; experiment: binders of neuregulin-1 EGF-like domain, primary screen, biochemical, small-molecule microarray, 635 nm fluorescence (AID 1081); details: small-molecule microarray binding, higher = more signal;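 note: binding of the protein to compounds printed on small-molecule microarray slides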
[8] = FRG1 promoter luciferase signal modulators, primary screen, FRG1 inhibition for FSHD, cell-based, C2C12 myotubes, firefly/Renilla luciferase, luminescence (AID 1084); details: higher = more signal, called active from +8 up or from −8 down
[9] = binders of probe aFST on microarray, primary screen, stem cell growth factor project, biochemical, small-molecule microarray, fluorescence 635/667 (AID 1086); details: higher = more signal;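 note: score merges 667 nm fluorescence with signal-to-noise of each printed compound spot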
[10] = binders of probe aHhip on microarray, primary screen, stem cell growth factor project, biochemical, small-molecule microarray, fluorescence 635/667 (AID 1087); details: higher = more signal;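 note: score merges spot fluorescence at 667nm with spot signal to noise ratio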
[11] = system: PRMT1 (protein arginine N-methyltransferase 1); experiment: PRMT1 binders on small-molecule microarrays, primary screen, biochemical, small-molecule microarray, 635 nm fluorescence (AID 1088); details: small-molecule microarray binding, higher = more signal;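 note: binding of Prmt1 protein to compounds spotted on small-molecule microarray slides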
[12] = yeast growth modulation, basal conditions, primary screen, YJM789 clinical isolate, OD600, 24 h (AID 1089);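 note: growth of clinical yeast isolate S. cerevisiae YJM 789 seeded 1000 cells per well; test concentration not given here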; details: S. cerevisiae YJM789 growth, higher = more signal, called active from +8 up or from −8 down
[13] = fission yeast growth modulation, primary screen, strain 972, OD600, 24 h, no modulator (AID 1090);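 note: basal condition with compound alone and no growth modifier present; test concentration not given here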; details: S. pombe 972 growth, higher = more signal, called active from +8 up or from −8 down
[14] = S. cerevisiae growth modulation with rapamycin, primary screen, strain BY4716, OD600, 96 h (AID 1091); details: higher = more signal, called active from +8 up or from −8 down; note: test concentration not given here
[15] = target: Torsin-1A-interacting protein 2 (Homo sapiens) (UniProt Q8NFQ8); experiment: LULL1 binders on small-molecule microarray, primary screen, cell lysate, human LULL1 lysate, 635/667 nm fluorescence (AID 1092); details: hLULL1 lysate binding, 635 nm fluorescence, higher = more signal;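 note: probe is lysate of COS7 cells overexpressing human LULL1; score merges per-feature 667 nm fluorescence with signal-to-noise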
[16] = E. coli growth modulation, two-sided OD650, primary screen, E. coli filamentation project, strain DRC41, 24 h (AID 1093); details: OD650, 24 h, higher = more signal, called active from +8 up or from −8 down;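 note: MC1000 strain lacking acrAB efflux and sulA so SOS filamentation is blocked; test concentration not given here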
[17] = small-molecule microarray binders of probe aLefty2, primary screen, biochemical, biotinylated probe, 635/667 nm fluorescence (AID 1094); details: higher = more signal;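 note: score merges spot fluorescence near 667 nm with spot signal-to-noise ratio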
[18] = system: Noggin (protein binding on small-molecule microarray); experiment: Noggin binders on small-molecule microarray, primary screen, biochemical, 635/667 nm fluorescence (AID 1095); details: 635 nm fluorescence, higher = more signal;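 note: score merges 667 nm feature fluorescence with signal to noise over triplicate slides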
[19] = target: Neurogenic locus notch homolog protein 3 (Homo sapiens) (UniProt Q9UM47); experiment: NOTCH3 binders on small-molecule microarray, primary screen, biochemical, 635/667 nm fluorescence (AID 1096); details: NOTCH3 binding, 635 nm fluorescence, higher = more signal
[20] = small-molecule microarray binders of probe aEGFR, primary screen, biochemical, biotinylated probe, 635/667 nm fluorescence (AID 1097); details: higher = more signal;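 note: probe is a biotinylated anti-EGFR antibody binding compounds printed on slides; score combines fluorescence near 667 nm and signal to noise of each spot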

Torsin-1A-interacting protein 2 (Homo sapiens), sequence (Q8NFQ8 whole entry, looked up): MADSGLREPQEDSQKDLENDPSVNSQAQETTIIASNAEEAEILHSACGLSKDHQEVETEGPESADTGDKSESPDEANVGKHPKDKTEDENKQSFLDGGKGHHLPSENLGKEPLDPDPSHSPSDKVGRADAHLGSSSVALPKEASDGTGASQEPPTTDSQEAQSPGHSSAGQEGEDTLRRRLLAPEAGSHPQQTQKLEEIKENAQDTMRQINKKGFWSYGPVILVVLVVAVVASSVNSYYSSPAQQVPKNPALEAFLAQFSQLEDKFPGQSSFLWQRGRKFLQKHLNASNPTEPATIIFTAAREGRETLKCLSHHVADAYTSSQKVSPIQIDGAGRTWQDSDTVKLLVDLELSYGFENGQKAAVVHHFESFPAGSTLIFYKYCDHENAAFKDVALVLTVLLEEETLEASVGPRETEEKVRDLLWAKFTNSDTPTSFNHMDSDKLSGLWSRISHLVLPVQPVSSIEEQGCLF
Pro-neuregulin-1, membrane-bound isoform (Homo sapiens), sequence (Q02297 whole entry, looked up, the tested form may be a part, canonical isoform): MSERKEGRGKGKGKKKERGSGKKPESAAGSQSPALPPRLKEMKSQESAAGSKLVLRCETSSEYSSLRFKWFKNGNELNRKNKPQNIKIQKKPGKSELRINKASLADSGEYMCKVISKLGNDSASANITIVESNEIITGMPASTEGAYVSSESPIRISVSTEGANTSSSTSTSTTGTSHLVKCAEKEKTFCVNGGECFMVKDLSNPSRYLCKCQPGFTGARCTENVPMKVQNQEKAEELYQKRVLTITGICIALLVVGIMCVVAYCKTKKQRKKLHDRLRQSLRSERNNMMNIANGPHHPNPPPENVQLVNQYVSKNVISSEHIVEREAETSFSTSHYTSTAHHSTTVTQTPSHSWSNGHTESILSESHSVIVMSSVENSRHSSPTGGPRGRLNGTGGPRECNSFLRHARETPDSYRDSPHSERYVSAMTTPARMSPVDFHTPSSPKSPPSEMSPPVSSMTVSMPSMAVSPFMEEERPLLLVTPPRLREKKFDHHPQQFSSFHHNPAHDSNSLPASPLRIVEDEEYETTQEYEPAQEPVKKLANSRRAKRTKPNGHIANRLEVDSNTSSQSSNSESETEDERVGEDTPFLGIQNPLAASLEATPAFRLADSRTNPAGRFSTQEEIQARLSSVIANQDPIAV
Neurogenic locus notch homolog protein 2 (Homo sapiens), sequence (Q04721 whole entry, looked up, canonical isoform): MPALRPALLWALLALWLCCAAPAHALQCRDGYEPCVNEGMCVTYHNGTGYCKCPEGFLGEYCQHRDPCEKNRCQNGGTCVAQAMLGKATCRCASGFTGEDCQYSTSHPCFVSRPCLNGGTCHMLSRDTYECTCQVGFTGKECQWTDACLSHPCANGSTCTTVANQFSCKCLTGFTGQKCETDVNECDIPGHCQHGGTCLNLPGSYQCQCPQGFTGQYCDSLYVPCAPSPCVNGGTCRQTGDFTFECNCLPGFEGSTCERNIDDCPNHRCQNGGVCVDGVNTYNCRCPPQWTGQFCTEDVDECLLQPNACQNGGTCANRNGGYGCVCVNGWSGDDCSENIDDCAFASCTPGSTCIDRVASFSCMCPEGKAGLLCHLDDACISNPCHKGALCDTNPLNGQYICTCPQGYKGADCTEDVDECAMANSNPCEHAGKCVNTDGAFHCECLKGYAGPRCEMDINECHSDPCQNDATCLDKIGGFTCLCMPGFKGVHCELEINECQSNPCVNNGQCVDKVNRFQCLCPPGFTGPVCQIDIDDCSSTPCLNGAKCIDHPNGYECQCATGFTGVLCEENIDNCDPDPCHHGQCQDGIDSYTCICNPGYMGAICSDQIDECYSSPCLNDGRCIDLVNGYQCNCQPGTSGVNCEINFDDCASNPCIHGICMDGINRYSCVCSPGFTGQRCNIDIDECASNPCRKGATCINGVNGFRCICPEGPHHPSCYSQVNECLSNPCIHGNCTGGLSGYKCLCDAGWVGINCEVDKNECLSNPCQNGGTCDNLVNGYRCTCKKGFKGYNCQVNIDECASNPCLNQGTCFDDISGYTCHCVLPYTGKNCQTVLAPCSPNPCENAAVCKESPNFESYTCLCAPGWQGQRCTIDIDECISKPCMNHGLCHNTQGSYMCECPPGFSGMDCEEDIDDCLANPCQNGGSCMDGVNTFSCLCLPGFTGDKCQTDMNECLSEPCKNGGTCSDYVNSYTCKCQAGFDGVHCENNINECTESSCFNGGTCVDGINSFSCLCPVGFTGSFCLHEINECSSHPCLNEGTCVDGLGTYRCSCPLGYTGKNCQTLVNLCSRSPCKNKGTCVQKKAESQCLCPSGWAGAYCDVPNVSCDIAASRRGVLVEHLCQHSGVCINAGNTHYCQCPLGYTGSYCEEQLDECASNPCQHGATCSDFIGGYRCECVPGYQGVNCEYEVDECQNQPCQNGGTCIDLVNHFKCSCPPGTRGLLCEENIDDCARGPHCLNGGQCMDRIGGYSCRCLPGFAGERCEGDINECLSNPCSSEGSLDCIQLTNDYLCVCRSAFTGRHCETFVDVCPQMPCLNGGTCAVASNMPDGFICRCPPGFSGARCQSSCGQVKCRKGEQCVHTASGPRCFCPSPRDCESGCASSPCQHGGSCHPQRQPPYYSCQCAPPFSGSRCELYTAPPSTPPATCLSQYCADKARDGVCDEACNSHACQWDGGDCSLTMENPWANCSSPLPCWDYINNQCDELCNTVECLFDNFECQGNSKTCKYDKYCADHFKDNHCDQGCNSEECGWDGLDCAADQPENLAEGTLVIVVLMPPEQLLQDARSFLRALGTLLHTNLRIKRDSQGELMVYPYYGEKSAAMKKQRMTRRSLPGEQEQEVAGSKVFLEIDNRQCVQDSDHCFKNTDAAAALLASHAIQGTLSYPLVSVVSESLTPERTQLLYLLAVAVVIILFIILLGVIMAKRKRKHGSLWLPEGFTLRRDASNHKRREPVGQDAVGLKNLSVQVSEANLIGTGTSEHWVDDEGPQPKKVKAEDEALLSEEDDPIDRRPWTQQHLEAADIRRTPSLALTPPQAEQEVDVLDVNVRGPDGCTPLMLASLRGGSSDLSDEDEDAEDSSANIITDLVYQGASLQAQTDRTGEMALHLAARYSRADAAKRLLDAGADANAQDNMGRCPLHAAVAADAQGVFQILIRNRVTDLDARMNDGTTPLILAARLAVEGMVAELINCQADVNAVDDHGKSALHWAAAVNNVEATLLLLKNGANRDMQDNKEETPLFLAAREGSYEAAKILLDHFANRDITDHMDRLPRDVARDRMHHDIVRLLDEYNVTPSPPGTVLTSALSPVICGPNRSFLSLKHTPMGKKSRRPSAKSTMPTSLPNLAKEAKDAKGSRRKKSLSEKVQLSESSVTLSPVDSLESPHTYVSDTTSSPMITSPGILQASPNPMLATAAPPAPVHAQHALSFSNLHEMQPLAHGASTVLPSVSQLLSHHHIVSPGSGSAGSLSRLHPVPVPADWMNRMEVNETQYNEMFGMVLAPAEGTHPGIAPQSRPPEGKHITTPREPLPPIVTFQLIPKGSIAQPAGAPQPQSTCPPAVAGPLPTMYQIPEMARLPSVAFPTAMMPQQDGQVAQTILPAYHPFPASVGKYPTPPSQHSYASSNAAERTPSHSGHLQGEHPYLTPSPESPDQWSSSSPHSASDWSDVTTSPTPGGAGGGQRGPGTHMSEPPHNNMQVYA

| Structure (SMILES) | composite z-score [1] | composite z-score [2] | composite z-score [3] | composite z-score [4] | composite z-score [5] | composite z-score [6] | composite z-score [7] | z-score [8] | composite z-score [9] | composite z-score [10] | composite z-score [11] | z-score [12] | z-score [13] | z-score [14] | composite z-score [15] | z-score [16] | composite z-score [17] | composite z-score [18] | composite z-score [19] | composite z-score [20] |
| --- | --- | --- | --- | --- | --- | --- | --- | --- | --- | --- | --- | --- | --- | --- | --- | --- | --- | --- | --- | --- |
| [N-]=[N+]=NCc1ccccc1C[C@@]1(C(=O)N2CCCCC2)N=C(c2ccc(OCCCO)cc2)O[C@@H]1c1ccccc1N=[N+]=[N-] | 0.167 | 0.101 | -0.204 | 0.229 | 1.49 | 1.38 | 1.05 | -3 (inactive) | 0.227 | 0.0505 | 0.422 | -0.64 (inactive) | 0.832 (inactive) | 4.02 (inactive) | 1.73 | 1.17 (inactive) | -0.0591 | 0.244 | 0.923 | 0.0923 |
| CC(C)(C)N1CC=CC23O[C@@H]4C=CCOC(=O)[C@@H]4[C@H]2C(=O)N(CCCO)[C@@H]3C1=O (stereo not given in full) | 0.698 | -0.182 | -0.199 | -0.838 | -1.54 | -0.475 | 1.08 | 0.619 (inactive) | -1 | -0.0994 | -0.768 | 0.149 (inactive) | 0.0155 (inactive) | -0.288 (inactive) | -0.558 | 1.27 (inactive) | -0.147 | -1.62 | -1.54 | -0.314 |
| C=C(CCCC)C(=O)CC[C@@H](OC(=O)c1cccnc1)c1ccccc1OCCO | 0.0165 | 0.77 | -0.0878 | 0.0032 | -0.872 | -0.413 | -0.0199 | -0.449 (inactive) | -0.604 | -0.0994 | 1.31 | -0.765 (inactive) | -1.37 (inactive) | -0.24 (inactive) | 0.178 | 0.22 (inactive) | 0.0166 | 0.836 | 0.144 | -0.0565 |
| C=CC1c2cc(O)c(OC)cc2CCN1Cc1sc2ccccc2c1Cl (stereo not given) | 1.12 | 0.396 | -0.0316 | 0.436 | 1.2 | 1.9 | 1.23 | -0.732 (inactive) | 0.853 | -0.0237 | 0.756 | -1.62 (inactive) | -19.2 (active) | -0.399 (inactive) | 2.49 | -0.368 (inactive) | 0.233 | 0.123 | 0.968 | 0.0673 |
| CCCCC(=C=CC[C@@H](O)c1ccc(OCCO)cc1)C[C@@H](O)COCc1ccccc1 | -0.111 | 1.09 | -0.0783 | 0.114 | -1.11 | -0.376 | -0.0622 | -2.2 (inactive) | 0.101 | 0.0743 | 0.989 | -1.24 (inactive) | -2.39 (inactive) | -1.07 (inactive) | 0.146 | 1.69 (inactive) | -0.166 | 1.14 | -0.198 | -0.18 |
